# In PubChem BioAssay:
# Where “and” joins values, the source holds several entries; their conditions need not be identical. Equal entries are not always repeated. Records with an inconclusive call do not appear. Calls of active or inactive are those of the source. Unless noted, the limit is not given here; nearly all actives have AC50 up to about 26 µM.
# What was measured:
# [1] = EMT-state selective cytotoxicity in co-culture – imaging, PC-3E GFP, TEM4-18 mCherry, primary screen (AID 1345086;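 active = compounds killing one labelled cell type while sparing the other, by normalised counts and ratio limits, not self-fluorescent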;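 as to all read-outs here: cells exposed to compound for 72 h before imaging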;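 as to red/green cell ratio (normalised): normalised mesenchymal count divided by normalised epithelial count so high means epithelial killing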); conditions: PC-3E GFP / TEM4-18 mCherry co-culture, imaging cell counts, at 1 µM; for red/green cell ratio (normalised): actives lie on both sides, counts scaled to control wells, 1 = unselective
# [2] = viability loss in pontine glioma line – cell-based, SU-DIPG-XVII, MIPE5.0, CellTiter-Glo, qHTS, dose response (AID 1347060); conditions: CellTiter-Glo ATP luminescence;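 as to AC50: cells exposed to compound for 48 hours before viability readout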
# [3] = viability loss in pontine glioma line – cell-based, SU-DIPG-XIII, MIPE4.0, CellTiter-Glo, qHTS, dose response (AID 1347061; cut-off not given, nearly all actives have AC50 up to about 37 µM;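 also: cells exposed to compound for 48 hours before readout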); conditions: CellTiter-Glo ATP luminescence
# [4] = viability loss in pontine glioma line – cell-based, JHH-DIPG-1, MIPE4.0, CellTiter-Glo, qHTS, dose response (AID 1347062; cut-off not given, nearly all actives have AC50 up to about 27 µM;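 as to AC50: cells exposed to compound for two days before readout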); conditions: JHH-DIPG-1 viability, CellTiter-Glo ATP luminescence
# [5] = viability loss in pontine glioma line – cell-based, SU-DIPG-XIII, MIPE5.0, CellTiter-Glo, qHTS, dose response (AID 1347064; cut-off not given, nearly all actives have AC50 up to about 23 µM;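 as to AC50: cells exposed to compound for 48 hours before the viability read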); conditions: CellTiter-Glo ATP luminescence
# [6] = viability loss in pontine glioma line – cell-based, SU-DIPG-XXV, MIPE5.0, CellTiter-Glo, qHTS, dose response (AID 1347065); conditions: CellTiter-Glo ATP luminescence;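 also: cells exposed to compound for 48 hours before ATP readout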
# [7] = JHH-DIPG-1 glioma cell viability, MIPE5.0 library, CellTiter-Glo luminescence, qHTS (AID 1347067); conditions: JHH-DIPG-1 glioma viability, CellTiter-Glo ATP luminescence;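 also: cells exposed to compound for 48 hours before readout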
# [8] = growth inhibition of DIPG cells – cell-based, MIPE5.0 library, qHTS (AID 1347068; cut-off not given, nearly all actives have IC50 up to about 30 µM); conditions: SU-DIPG-XXV viability
# [9] = viability loss with induced miR-34 in A549 – imaging, A549 dox-inducible miR-34, nuclei and caspase counts, primary screen (AID 1347080;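 active = compounds whose cell count with miR-34 switched on is under 0.7 times the count with it off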); conditions: A549 miR-34 inducible, Hoechst nuclei count, 48 h
# [10] = MELAS cybrid and Rieske KO viability enhancers – cell-based, MELAS cybrids, Rieske KO mouse fibroblasts, CellTiter-Glo, primary screen (AID 1508586;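 active = mean z-score across replicates of 1.96 or higher in either the MELAS or the Rieske mutant cell line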;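 also: z relative to plate mean and SD of compound and empty wells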); conditions: low glucose
# [11] = viability loss in pontine glioma line – cell-based, SU-DIPG-IV, MIPE4.0, CellTiter-Glo, qHTS, dose response (AID 1347063; cut-off not given, nearly all actives have AC50 up to about 30 µM;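 also: compound exposure lasted 48 hours before the viability readout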); conditions: CellTiter-Glo ATP luminescence
# [12] = growth inhibition of DIPG cells – cell-based, MIPE4.0 library, CellTiter-Glo luminescence, qHTS (AID 1347066; cut-off not given, nearly all actives have AC50 up to about 30 µM;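 also: cells exposed to compound for 48 hours before readout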); conditions: SU-DIPG-VI viability, CellTiter-Glo ATP luminescence
# [13] = blockers of cellular phospholipid synthesis – cell-based, LOPAC library, screen 4, primary screen (AID 1347384; call rule not given here); conditions: animal cells, phospholipid biosynthesis inhibition screen; at 10 µM
# [14] = measured here: epithelial PC-3E GFP cell survival
# [15] = measured here: mesenchymal TEM4-18 mCherry cell survival
# [16] = stronger effect = lower value, cell number ratio, induced over uninduced
# [17] = measured here: relative caspase fold change +Dox/-Dox
# [18] = measured here: total cells with miR-34 induction, stronger effect = lower value
# [19] = measured here: total cells without miR-34 induction
# [20] = MELAS cybrid survival, CellTiter-Glo 48 h, stronger effect = higher value
# [21] = Rieske KO mouse fibroblast survival, CellTiter-Glo 72 h
smiles,measurement,setting,value
CN(Cc1cc(Br)cc(Br)c1N)C1CCCCC1,red/green cell ratio (normalised),[1],1.35 (inactive)
same,normalised cell number,[1]; [14],0.99
same,normalised cell number,[1]; [15],1.33
same,AC50,[2],26.3 µM (active)
same,outcome,[3],inactive
same,outcome,[4],inactive
same,AC50,[5],20.9 µM (active)
same,AC50,[6],16.6 µM (active)
same,AC50,[7],26.3 µM (active)
same,outcome,[8],inactive
same,fold change,[9]; [16],0.928 (inactive) and 0.903 (inactive) and 0.881 (inactive)
same,fold change,[9]; [17],0.942 and 3.08 and 1.05
same,cell count,[9]; [18],8160 and 11000 and 9390
same,cell count,[9]; [19],8790 and 12200 and 10700
same,z-score,[10]; [20],-0.2 (inactive) and -0.238 (inactive) and -0.0697 (inactive)
same,z-score,[10]; [21],0.932 and -0.166 and 0.184
CC1=C(C)C(=O)C(C(CCCCCC(=O)O)c2ccccc2)=C(C)C1=O (centres undefined),red/green cell ratio (normalised),[1],1.03 (inactive)
same,normalised cell number,[1]; [14],1.04
same,normalised cell number,[1]; [15],1.08
same,outcome,[2],inactive
same,outcome,[3],inactive
same,outcome,[4],inactive
same,outcome,[11],inactive
same,outcome,[6],inactive
same,outcome,[12],inactive
same,outcome,[7],inactive
same,outcome,[8],inactive
same,fold change,[9]; [16],0.907 (inactive)
same,fold change,[9]; [17],0.844
same,cell count,[9]; [18],9450
same,cell count,[9]; [19],10400
CC1=CC(=O)c2ccccc2C1=O,red/green cell ratio (normalised),[1],0.99 (inactive)
same,normalised cell number,[1]; [14],1.09
same,normalised cell number,[1]; [15],1.08
same,AC50,[2],23.5 µM (active)
same,AC50,[3],23.5 µM (active)
same,AC50,[4],8.33 µM (active)
same,AC50,[11],26.4 µM (active)
same,AC50,[12],8.33 µM (active)
same,AC50,[7],33.2 µM (active)
same,outcome,[8],inactive
same,fold change,[9]; [16],1.24 (inactive) and 1.04 (inactive) and 1.27 (inactive)
same,fold change,[9]; [17],0.813 and 0.493 and 0.646
same,cell count,[9]; [18],1500 and 4940 and 494
same,cell count,[9]; [19],1210 and 4760 and 388
same,z-score,[10]; [20],-0.194 (inactive)
same,z-score,[10]; [21],-1.25
S=P(N1CC1)(N1CC1)N1CC1,red/green cell ratio (normalised),[1],0.99 (inactive)
same,normalised cell number,[1]; [14],1.06
same,normalised cell number,[1]; [15],1.06
same,AC50,[2],20.9 µM (active)
same,outcome,[4],inactive
same,outcome,[5],inactive
same,outcome,[6],inactive
same,outcome,[12],inactive
same,outcome,[7],inactive
same,outcome,[8],inactive
same,fold change,[9]; [16],0.906 (inactive)
same,fold change,[9]; [17],2.37
same,cell count,[9]; [18],2790
same,cell count,[9]; [19],3080
NS(=O)(=O)c1cc2c(cc1Cl)NC(C(Cl)Cl)NS2(=O)=O (centres undefined),red/green cell ratio (normalised),[1],1.22 (inactive)
same,normalised cell number,[1]; [14],0.88
same,normalised cell number,[1]; [15],1.08
same,outcome,[2],inactive
same,outcome,[4],inactive
same,outcome,[11],inactive
same,outcome,[6],inactive
same,outcome,[12],inactive
same,outcome,[7],inactive
same,outcome,[8],inactive
same,z-score,[10]; [20],-0.307 (inactive) and 0.588 (inactive) and 0.372 (inactive)
same,z-score,[10]; [21],0.662 and 0.211 and -0.506
O=c1oc2c(O)c(O)cc3c(=O)oc4c(O)c(O)cc1c4c23,red/green cell ratio (normalised),[1],0.99 (inactive)
same,normalised cell number,[1]; [14],0.85
same,normalised cell number,[1]; [15],0.84
same,outcome,[2],inactive
same,outcome,[3],inactive
same,outcome,[4],inactive
same,outcome,[5],inactive
same,outcome,[6],inactive
same,outcome,[12],inactive
same,outcome,[7],inactive
same,outcome,[8],inactive
C1CCC(C(CC2CCCCN2)C2CCCCC2)CC1 (centres undefined),red/green cell ratio (normalised),[1],0.98 (inactive)
same,normalised cell number,[1]; [14],1.13
same,normalised cell number,[1]; [15],1.11
same,AC50,[2],7.42 µM (active)
same,AC50,[4],9.35 µM (active)
same,AC50,[11],20.9 µM (active)
same,AC50,[5],11.8 µM (active)
same,AC50,[6],10.5 µM (active)
same,AC50,[7],8.33 µM (active)
same,fold change,[9]; [16],0.746 (inactive) and 0.859 (inactive)
same,fold change,[9]; [17],0.891 and 3.18
same,cell count,[9]; [18],5600 and 9890
same,cell count,[9]; [19],7500 and 11500
same,z-score,[10]; [20],-1.07 (inactive)
same,z-score,[10]; [21],0.712
N[C@@H](Cc1ccc(O)c(O)c1)C(=O)O,red/green cell ratio (normalised),[1],0.88 (inactive)
same,normalised cell number,[1]; [14],1.01
same,normalised cell number,[1]; [15],0.89
same,outcome,[2],inactive
same,outcome,[3],inactive
same,outcome,[4],inactive
same,outcome,[11],inactive
same,outcome,[6],inactive
same,outcome,[12],inactive
same,outcome,[7],inactive
same,outcome,[8],inactive
same,outcome,[13],inactive
same,z-score,[10]; [20],-0.394 (inactive) and -0.26 (inactive)
same,z-score,[10]; [21],0.117 and -1.12
Cc1cn[nH]c1,red/green cell ratio (normalised),[1],0.92 (inactive) and 0.9 (inactive)
same,normalised cell number,[1]; [14],0.94 and 1.1
same,normalised cell number,[1]; [15],0.86 and 0.99
same,outcome,[2],inactive
same,AC50,[4],0.105 µM (active)
same,AC50,[11],3.32 µM (active)
same,outcome,[5],inactive
same,outcome,[6],inactive
same,outcome,[7],inactive
same,outcome,[8],inactive
same,fold change,[9]; [16],0.994 (inactive) and 0.902 (inactive)
same,fold change,[9]; [17],0.844 and 2.49
same,cell count,[9]; [18],10200 and 12000
same,cell count,[9]; [19],10200 and 13300
same,outcome,[13],inactive
same,z-score,[10]; [20],0.667 (inactive)
same,z-score,[10]; [21],0.0381
COc1ncnc(NS(=O)(=O)c2ccc(N)cc2)c1OC,red/green cell ratio (normalised),[1],1.18 (inactive)
same,normalised cell number,[1]; [14],0.5
same,normalised cell number,[1]; [15],0.6
same,outcome,[2],inactive
same,outcome,[3],inactive
same,outcome,[4],inactive
same,outcome,[11],inactive
same,outcome,[5],inactive
same,outcome,[12],inactive
same,outcome,[7],inactive
same,outcome,[8],inactive
same,fold change,[9]; [16],0.905 (inactive) and 0.917 (inactive) and 0.89 (inactive)
same,fold change,[9]; [17],0.874 and 2.12 and 1.28
same,cell count,[9]; [18],9490 and 11800 and 9350
same,cell count,[9]; [19],10500 and 12900
same,z-score,[10]; [20],0.681 (inactive) and -0.67 (inactive)
same,z-score,[10]; [21],0.678 and -1.38
CCCOc1ccc2nc(NC(=O)OC)[nH]c2c1,red/green cell ratio (normalised),[1],1.06 (inactive)
same,normalised cell number,[1]; [14],0.2
same,normalised cell number,[1]; [15],0.21
same,AC50,[2],0.372 µM (active)
same,outcome,[3],inactive
same,AC50,[5],0.661 µM (active)
same,AC50,[6],0.235 µM (active)
same,AC50,[7],0.295 µM (active)
same,fold change,[9]; [16],1.06 (inactive) and 1 (inactive)
same,fold change,[9]; [17],1.87 and 1.28
same,cell count,[9]; [18],2370 and 1800
same,cell count,[9]; [19],2250 and 1790
same,z-score,[10]; [20],-1.88 (inactive) and -2.12 (inactive)
same,z-score,[10]; [21],-0.332 and 1.54
C#CCN[C@@H]1CCc2ccccc21,red/green cell ratio (normalised),[1],0.97 (inactive)
same,normalised cell number,[1]; [14],0.98
same,normalised cell number,[1]; [15],0.94
same,outcome,[2],inactive
same,outcome,[3],inactive
same,outcome,[4],inactive
same,outcome,[11],inactive
same,outcome,[5],inactive
same,outcome,[12],inactive
same,outcome,[7],inactive
same,outcome,[8],inactive
same,fold change,[9]; [16],0.9 (inactive)
same,fold change,[9]; [17],0.614
same,cell count,[9]; [18],8560
same,cell count,[9]; [19],9500
same,z-score,[10]; [20],-0.17 (inactive)
same,z-score,[10]; [21],0.336
O=C(NC(Cc1cc(=O)[nH]c2ccccc12)C(=O)O)c1ccc(Cl)cc1 (centres undefined),red/green cell ratio (normalised),[1],1.12 (inactive)
same,normalised cell number,[1]; [14],0.89
same,normalised cell number,[1]; [15],0.99
same,outcome,[2],inactive
same,outcome,[4],inactive
same,outcome,[11],inactive
same,outcome,[5],inactive
same,outcome,[12],inactive
same,outcome,[7],inactive
same,outcome,[8],inactive
same,fold change,[9]; [16],0.898 (inactive) and 0.888 (inactive)
same,fold change,[9]; [17],0.965 and 1.15
same,cell count,[9]; [18],8440 and 9630
same,cell count,[9]; [19],9400 and 10800
same,z-score,[10]; [20],-0.219 (inactive) and -0.0914 (inactive) and 0.278 (inactive)
same,z-score,[10]; [21],0.648 and -0.845 and -0.0622
